In general, inhibition refers to the relative decrease from the control value, in per cent.

In experiment [1] the target is Rho-associated protein kinase 1 (Homo sapiens) (UniProt Q13464). To be noted: at 1 µM.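 Further: reported values are mean percent inhibition of ROCK1.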
Experiment [2] concerns the target Rho-associated protein kinase 2 (Homo sapiens) (UniProt O75116). To be noted: at 0.1 µM.
For experiment [3] the target is unchanged. To be noted: at 1 µM.
The target in experiment [4] is Ribosomal protein S6 kinase alpha-1 (Homo sapiens) (UniProt Q15418). Particulars: at 0.1 µM.
The target is the same in experiment [5]. Particulars: at 1 µM.
Experiment [6] has as its target Ribosomal protein S6 kinase alpha-3 (Homo sapiens) (UniProt P51812). To be noted: at 0.1 µM.
Experiment [7] shares this target. Particulars: at 1 µM.
Experiment [8] concerns the target Ribosomal protein S6 kinase alpha-2 (Homo sapiens) (UniProt Q15349). Particulars: at 0.1 µM.
Experiment [9] has the same target. Particulars: at 1 µM.
Experiment [10] addresses Ribosomal protein S6 kinase alpha-6 (Homo sapiens) (UniProt Q9UK32). Particulars: at 0.1 µM.
Experiment [11] has the same target. Particulars: at 1 µM.
The target in experiment [12] is T1, Serine/threonine-protein kinase Sgk1 (Homo sapiens) (UniProt O00141).
T1 sequence (whole entry): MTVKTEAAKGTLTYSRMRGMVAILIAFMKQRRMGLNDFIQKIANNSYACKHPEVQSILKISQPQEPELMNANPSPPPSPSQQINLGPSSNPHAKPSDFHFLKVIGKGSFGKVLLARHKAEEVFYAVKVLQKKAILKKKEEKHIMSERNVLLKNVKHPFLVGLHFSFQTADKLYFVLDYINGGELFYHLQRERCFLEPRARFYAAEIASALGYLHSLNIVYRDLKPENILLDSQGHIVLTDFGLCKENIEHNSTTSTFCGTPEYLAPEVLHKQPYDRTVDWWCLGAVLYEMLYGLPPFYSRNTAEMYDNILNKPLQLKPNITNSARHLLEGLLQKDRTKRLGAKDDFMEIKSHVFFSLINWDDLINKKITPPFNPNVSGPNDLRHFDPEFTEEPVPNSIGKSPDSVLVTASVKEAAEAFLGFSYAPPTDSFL
To be noted: at 0.1 µM.

The target in experiment [13] is T1, Serine/threonine-protein kinase Sgk1 (Homo sapiens). To be noted: at 1 µM.
For experiment [14], the target named is T2, Serine/threonine-protein kinase Sgk2 (Homo sapiens) (UniProt Q9HBY8).
T2 sequence (whole entry): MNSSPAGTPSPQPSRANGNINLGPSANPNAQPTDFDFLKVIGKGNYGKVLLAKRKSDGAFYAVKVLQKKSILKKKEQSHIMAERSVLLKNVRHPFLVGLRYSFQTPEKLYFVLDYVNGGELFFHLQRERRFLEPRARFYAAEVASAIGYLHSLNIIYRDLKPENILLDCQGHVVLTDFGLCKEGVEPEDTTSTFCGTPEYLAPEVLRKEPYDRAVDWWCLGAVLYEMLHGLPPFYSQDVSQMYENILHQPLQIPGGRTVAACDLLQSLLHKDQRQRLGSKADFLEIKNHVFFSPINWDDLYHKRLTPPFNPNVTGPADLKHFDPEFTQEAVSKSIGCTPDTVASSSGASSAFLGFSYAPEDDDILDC
To be noted: at 0.1 µM.

Experiment [15] concerns the target T2, Serine/threonine-protein kinase Sgk2 (Homo sapiens). Particulars: at 1 µM.
Experiment [16] has as its target T3, Serine/threonine-protein kinase Sgk3 (Homo sapiens) (UniProt Q96BR1).
T3 sequence (whole entry): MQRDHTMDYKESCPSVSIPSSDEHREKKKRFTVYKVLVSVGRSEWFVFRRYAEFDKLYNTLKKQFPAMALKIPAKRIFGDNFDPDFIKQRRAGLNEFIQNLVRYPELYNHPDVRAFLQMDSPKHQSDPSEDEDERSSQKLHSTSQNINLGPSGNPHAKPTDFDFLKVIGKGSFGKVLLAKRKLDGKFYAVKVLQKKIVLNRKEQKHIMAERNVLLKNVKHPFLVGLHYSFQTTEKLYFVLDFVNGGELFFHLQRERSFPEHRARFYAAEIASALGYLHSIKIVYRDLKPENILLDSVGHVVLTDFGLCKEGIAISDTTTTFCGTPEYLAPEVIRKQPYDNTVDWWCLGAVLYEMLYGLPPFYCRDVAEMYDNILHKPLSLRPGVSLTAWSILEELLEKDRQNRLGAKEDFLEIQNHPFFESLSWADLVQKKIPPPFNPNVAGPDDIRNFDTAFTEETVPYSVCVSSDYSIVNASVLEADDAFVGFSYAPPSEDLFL
Particulars: at 0.1 µM.

The target of experiment [17] is T3, Serine/threonine-protein kinase Sgk3 (Homo sapiens). Particulars: at 1 µM.
The target of experiment [18] is 5'-AMP-activated protein kinase catalytic subunit alpha-1 (Homo sapiens) (UniProt Q13131). Particulars: at 0.1 µM.
Experiment [19] shares this target. Particulars: at 1 µM.
Experiment [20] addresses 5'-AMP-activated protein kinase catalytic subunit alpha-2 (Homo sapiens) (UniProt P54646). Particulars: at 0.1 µM.

Rho-associated protein kinase 1 (Homo sapiens), sequence (Q13464 2-1354 limits assumed): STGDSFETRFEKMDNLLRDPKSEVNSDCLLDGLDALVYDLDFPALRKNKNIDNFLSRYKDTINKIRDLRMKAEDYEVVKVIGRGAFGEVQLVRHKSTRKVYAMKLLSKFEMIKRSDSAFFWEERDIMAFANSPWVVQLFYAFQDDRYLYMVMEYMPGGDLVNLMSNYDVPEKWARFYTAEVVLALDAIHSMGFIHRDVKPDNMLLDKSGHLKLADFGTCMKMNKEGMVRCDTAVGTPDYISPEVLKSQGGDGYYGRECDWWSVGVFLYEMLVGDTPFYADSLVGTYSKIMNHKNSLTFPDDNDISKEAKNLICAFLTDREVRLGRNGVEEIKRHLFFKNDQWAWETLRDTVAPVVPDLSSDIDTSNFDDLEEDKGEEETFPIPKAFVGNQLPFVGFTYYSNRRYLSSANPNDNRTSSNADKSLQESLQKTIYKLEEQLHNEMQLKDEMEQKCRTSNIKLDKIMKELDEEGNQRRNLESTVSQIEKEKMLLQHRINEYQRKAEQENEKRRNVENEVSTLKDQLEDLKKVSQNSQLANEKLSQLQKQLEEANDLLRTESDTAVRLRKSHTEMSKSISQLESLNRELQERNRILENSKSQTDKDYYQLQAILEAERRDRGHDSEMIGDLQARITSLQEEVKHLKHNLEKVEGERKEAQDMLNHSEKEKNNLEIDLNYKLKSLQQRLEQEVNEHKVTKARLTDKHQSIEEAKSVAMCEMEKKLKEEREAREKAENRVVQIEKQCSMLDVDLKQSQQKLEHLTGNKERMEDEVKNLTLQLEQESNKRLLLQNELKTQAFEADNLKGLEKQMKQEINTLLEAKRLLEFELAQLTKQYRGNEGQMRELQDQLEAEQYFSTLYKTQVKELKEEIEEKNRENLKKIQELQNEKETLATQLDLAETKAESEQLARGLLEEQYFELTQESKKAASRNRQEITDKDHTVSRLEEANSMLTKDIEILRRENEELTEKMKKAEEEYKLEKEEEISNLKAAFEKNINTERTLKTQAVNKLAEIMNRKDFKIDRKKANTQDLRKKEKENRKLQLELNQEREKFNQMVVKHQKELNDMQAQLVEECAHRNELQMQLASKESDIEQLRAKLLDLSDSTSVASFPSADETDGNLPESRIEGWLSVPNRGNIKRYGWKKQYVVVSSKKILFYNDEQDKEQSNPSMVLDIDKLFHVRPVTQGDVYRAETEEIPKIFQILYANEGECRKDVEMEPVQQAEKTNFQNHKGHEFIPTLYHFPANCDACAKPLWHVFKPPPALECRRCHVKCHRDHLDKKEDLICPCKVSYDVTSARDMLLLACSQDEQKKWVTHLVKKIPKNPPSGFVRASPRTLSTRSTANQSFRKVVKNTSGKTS
5'-AMP-activated protein kinase catalytic subunit alpha-1 (Homo sapiens), sequence (Q13131 whole entry, looked up): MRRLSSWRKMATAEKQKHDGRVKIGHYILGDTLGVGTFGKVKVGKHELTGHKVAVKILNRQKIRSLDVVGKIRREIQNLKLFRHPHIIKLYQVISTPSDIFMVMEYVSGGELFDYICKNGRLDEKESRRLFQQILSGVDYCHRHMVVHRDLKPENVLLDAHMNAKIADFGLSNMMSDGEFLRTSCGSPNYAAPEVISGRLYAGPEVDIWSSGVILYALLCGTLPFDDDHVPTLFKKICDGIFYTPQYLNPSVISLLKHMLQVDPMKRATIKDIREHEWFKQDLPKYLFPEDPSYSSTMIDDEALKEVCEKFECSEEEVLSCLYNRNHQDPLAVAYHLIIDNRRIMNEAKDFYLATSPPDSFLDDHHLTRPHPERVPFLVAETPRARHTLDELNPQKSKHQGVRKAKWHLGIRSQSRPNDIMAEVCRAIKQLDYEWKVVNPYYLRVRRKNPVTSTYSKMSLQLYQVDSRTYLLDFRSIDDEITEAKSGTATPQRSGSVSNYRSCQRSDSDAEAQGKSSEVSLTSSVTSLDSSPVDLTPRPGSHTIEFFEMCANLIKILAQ
5'-AMP-activated protein kinase catalytic subunit alpha-2 (Homo sapiens), sequence (P54646 whole entry, looked up): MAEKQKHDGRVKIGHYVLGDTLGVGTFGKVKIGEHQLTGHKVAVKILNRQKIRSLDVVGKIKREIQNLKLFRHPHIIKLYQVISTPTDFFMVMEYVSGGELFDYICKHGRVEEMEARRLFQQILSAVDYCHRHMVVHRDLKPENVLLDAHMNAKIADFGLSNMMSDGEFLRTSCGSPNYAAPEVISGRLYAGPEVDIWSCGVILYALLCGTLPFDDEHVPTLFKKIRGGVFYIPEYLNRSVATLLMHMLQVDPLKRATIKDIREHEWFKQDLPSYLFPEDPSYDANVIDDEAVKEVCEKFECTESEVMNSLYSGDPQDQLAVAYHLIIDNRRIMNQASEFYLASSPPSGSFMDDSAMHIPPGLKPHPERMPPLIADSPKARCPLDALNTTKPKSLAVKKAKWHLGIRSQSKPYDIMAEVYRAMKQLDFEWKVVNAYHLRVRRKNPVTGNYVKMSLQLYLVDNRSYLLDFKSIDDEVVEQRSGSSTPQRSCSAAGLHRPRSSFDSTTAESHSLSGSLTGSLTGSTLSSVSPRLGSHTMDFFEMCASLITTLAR
Ribosomal protein S6 kinase alpha-1 (Homo sapiens), sequence (Q15418 whole entry): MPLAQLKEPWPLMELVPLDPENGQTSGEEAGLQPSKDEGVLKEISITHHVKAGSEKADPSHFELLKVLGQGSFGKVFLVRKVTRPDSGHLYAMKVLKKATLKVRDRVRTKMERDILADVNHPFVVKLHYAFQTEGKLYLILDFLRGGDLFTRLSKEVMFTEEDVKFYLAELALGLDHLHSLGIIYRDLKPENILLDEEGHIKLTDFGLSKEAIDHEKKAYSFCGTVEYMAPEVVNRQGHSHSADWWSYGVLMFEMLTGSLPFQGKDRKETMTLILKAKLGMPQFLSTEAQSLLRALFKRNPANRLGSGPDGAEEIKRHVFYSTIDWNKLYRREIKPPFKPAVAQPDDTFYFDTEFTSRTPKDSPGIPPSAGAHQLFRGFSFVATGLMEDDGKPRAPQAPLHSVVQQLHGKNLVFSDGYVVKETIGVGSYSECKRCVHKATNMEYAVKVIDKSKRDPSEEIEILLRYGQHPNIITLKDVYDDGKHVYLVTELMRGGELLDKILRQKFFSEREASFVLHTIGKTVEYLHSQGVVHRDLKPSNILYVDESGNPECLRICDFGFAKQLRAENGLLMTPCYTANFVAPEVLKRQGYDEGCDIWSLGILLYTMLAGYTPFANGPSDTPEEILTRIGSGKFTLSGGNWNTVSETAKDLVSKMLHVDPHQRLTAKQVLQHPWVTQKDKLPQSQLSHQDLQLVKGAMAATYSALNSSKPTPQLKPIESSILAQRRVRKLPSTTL
Ribosomal protein S6 kinase alpha-3 (Homo sapiens), sequence (P51812 whole entry): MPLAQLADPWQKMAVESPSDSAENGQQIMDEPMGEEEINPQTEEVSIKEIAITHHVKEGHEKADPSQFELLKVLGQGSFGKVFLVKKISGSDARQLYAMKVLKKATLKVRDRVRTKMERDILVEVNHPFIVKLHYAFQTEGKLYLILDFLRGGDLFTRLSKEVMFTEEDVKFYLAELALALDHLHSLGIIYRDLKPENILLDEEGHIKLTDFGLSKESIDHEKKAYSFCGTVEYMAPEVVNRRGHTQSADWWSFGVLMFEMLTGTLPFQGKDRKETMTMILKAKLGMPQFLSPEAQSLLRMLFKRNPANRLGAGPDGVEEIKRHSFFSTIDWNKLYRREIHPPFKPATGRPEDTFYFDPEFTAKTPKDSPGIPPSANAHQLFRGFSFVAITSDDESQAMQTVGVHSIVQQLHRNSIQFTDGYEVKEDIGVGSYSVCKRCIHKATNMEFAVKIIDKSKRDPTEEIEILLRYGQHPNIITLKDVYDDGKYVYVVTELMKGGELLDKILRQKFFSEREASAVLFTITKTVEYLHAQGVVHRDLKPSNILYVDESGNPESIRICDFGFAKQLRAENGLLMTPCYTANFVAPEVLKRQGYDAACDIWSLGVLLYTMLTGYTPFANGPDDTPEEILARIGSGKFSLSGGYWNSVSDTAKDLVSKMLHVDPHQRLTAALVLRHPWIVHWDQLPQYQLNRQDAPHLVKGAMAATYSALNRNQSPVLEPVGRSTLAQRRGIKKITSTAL
Ribosomal protein S6 kinase alpha-2 (Homo sapiens), sequence (Q15349 whole entry): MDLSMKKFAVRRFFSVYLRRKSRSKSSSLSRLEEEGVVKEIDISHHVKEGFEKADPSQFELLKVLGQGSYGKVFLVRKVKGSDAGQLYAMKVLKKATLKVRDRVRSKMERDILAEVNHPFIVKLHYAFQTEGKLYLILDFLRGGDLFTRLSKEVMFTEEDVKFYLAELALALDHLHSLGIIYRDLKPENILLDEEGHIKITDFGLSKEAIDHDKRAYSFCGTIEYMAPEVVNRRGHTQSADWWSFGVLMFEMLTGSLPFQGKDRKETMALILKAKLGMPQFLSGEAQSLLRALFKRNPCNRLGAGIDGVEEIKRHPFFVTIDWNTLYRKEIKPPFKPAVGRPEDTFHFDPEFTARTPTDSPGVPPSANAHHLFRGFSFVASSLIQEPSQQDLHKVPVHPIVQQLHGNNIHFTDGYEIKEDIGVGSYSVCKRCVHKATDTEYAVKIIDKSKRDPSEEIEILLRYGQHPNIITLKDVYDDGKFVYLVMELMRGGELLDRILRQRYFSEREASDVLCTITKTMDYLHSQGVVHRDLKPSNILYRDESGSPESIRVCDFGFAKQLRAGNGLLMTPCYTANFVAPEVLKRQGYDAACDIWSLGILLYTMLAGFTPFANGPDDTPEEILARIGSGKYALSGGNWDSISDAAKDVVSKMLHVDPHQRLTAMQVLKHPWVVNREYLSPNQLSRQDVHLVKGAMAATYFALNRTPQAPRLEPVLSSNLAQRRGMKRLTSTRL

Regarding `CS(=O)(=O)CCNCc1ccc(-c2ccc3ncnc(Nc4ccc(OCc5ccccc5)c(Br)c4)c3c2)o1`, the inhibition is 2.16% in experiment [1]; 0.72% in experiment [2]; 1.26% in experiment [3]; -0.49% in experiment [4]; 0.36% in [5]; -0.55% in [6]. The inhibition in experiment [7] is -1.39%; in [8] it was 1.5%; in experiment [9], 1.01%; in experiment [10], -0.12%; in experiment [11] it was -1.41%; in experiment [12], 1.16%. The inhibition amounted to 0.22% in experiment [13]; 2.67% in experiment [14]; 1.45% in experiment [15]; 3.29% in [16]; 3.35% in experiment [17]; 2.94% in [18]. Moreover, the inhibition in [19] amounted to 1.46%; in [20], 1.41%.
With `COc1cc2ncn(-c3cc(OCc4cccs4)c(C(N)=O)s3)c2cc1OC`, the inhibition in experiment [1] stood at 2.63%; in experiment [2] it was 3.91%; in [3], 11.3%; in [4], 4.14%; in experiment [5], 12.6%; in experiment [6], 3.71%. In addition, the inhibition was 11.8% in experiment [7]; 2.98% in experiment [8]; 9.31% in experiment [9]; 1.53% in experiment [10]; 9.08% in experiment [11]; 5.73% in [12]. Besides, the inhibition in experiment [13] came out at 8.78%; in experiment [14], 4.34%; in experiment [15], 10.6%; in [16], 5.06%; in [17], 6.9%; in [18], 3.16%. In addition, the inhibition in experiment [19] came to 12.8%; in [20] it was 3.12%.
For the compound `O=C(Nc1n[nH]c2cc(-c3cc(F)ccc3F)ccc12)C1CC1`, the inhibition in experiment [1] was determined as 2.49%; in experiment [2] it was 1.39%; in [3] it was 2.28%; in experiment [4], 0.64%; in experiment [5] it was 0.86%; in experiment [6] it was 0.31%. Besides, the inhibition was 1.63% in experiment [7]; 1.04% in [8]; 3.43% in [9]; -0.13% in [10]; 2.43% in experiment [11]; 2.46% in [12]. In addition, the inhibition came to 1.25% in [13]; 0.34% in experiment [14]; 0.08% in [15]; 2.01% in experiment [16]; 0.16% in experiment [17]; 2.72% in [18]. For the same compound, the inhibition amounted to 2.32% in [19] and 3.84% in experiment [20].
In the case of `NC(=O)c1cc(-c2ccncc2)cc(-c2ccccc2)c1N`, the inhibition in experiment [1] was 6.72%; in [2] it was 3.44%; in [3] it was 9.1%; in [4], 1.01%; in [5] it was -1.21%; in [6], 1.46%. Moreover, the inhibition in [7] amounted to 1.47%; in [8], 3.07%; in experiment [9], 2.57%; in [10] it was 2.79%; in [11], 2.63%; in experiment [12], 4.37%. In addition, the inhibition in [13] was determined as 2.48%; in experiment [14], 4.36%; in experiment [15], 3.52%; in [16] it was 2.61%; in experiment [17], 5.81%; in [18] it was 3.6%. For the same compound, the inhibition in experiment [19] came to 2.86%; in experiment [20] it was 4.45%.
Turning to `COc1ccc2cc(-c3c(-c4ccncc4)nc(-c4ccc([S+](C)[O-])cc4C)n3C)ccc2c1` (stereo not given), the inhibition in [1] is -0.59%; in [2] it was -0.57%; in experiment [3], -0.64%; in experiment [4], -0.66%; in experiment [5] it was -1.48%; in experiment [6], -0.38%. For the same compound, the inhibition was -0.28% in experiment [7]; 0.02% in experiment [8]; -0.67% in experiment [9]; -0.13% in [10]; 0.61% in experiment [11]; -0.3% in [12]. For the same compound, the inhibition was 0.17% in experiment [13]; -1.2% in experiment [14]; 0.22% in experiment [15]; -0.05% in [16]; 0.65% in experiment [17]; -0.62% in experiment [18]. The inhibition was -0.8% in experiment [19] and 3.22% in [20].
As to `CCc1cccc(CC)c1/C=C/c1cncc(C(=O)NC)c1`, the inhibition in experiment [1] was 1.22%; in [2] it was 1.66%; in [3] it was -0.13%; in [4], 1.4%; in [5], 0.95%; in experiment [6], 0.3%. Besides, the inhibition in experiment [7] is -0.37%; in [8], 1.51%; in [9], 0.74%; in [10], 0.65%; in experiment [11], 1.72%; in experiment [12], 2.19%. The inhibition in experiment [13] was -0.86%; in experiment [14], 3.62%; in experiment [15], -2.52%; in [16], 0.54%; in experiment [17] it was 0.72%; in experiment [18] it was 1.05%. For the same compound, the values for the inhibition in [19] and in experiment [20] were 1.48% and 0.22%, respectively.

(Values after ChEMBL document CHEMBL1961873, “Compounds: GSK PKIS; Assays: Nanosyn kinase panel” (2012).)
